# Test results reported in the supplement of paper PMC3334620.
# In all, about 33,000 sequences were measured (“E-score (-0.5 to 0.5)”: median about -0.054, highest 2% from about 0.35 on). Many of the other results were omitted from the sample, so the highest values are more common in it than they were.
# Molecular target: T1, Stb5 (UniProt P38699)
# T1 sequence: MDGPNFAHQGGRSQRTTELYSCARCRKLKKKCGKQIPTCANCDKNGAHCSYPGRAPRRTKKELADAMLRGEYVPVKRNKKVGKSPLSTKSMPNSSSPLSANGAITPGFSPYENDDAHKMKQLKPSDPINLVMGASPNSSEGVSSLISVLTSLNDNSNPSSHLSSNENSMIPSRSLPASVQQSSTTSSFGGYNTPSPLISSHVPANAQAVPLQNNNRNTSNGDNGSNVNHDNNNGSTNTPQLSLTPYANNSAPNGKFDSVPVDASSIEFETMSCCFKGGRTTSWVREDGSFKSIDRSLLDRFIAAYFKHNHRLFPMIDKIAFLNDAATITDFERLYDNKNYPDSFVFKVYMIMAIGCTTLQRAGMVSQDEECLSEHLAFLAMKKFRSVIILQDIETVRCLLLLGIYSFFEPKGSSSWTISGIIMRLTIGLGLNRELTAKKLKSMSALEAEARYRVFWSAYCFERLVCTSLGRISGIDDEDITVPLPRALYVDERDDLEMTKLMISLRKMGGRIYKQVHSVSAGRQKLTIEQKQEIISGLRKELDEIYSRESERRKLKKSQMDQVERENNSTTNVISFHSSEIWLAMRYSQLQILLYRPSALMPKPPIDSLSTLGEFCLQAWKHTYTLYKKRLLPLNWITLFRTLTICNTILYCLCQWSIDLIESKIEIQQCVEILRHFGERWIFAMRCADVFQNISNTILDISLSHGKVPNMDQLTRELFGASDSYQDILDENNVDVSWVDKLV
# Assay: PBM E-score (8-mer binding enrichment) (E-score (-0.5 to 0.5)); higher = stronger / more preferred TF binding
# Conditions: protein concentration: 200 nM; construct: GST-full length
# Description: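 Universal 'all 10-mer' protein binding microarrays (Agilent AMADID 015681) probed with GST-tagged S. cerevisiae TFs (full-length or DBD) made by in vitro transcription/translation (PURExpress), about 100-200 nM. Bound TF was detected with fluorescent anti-GST. Each ungapped 8-mer (which stands for itself and its reverse complement) is scored by the PBM enrichment score (E-score), a modified Wilcoxon-Mann-Whitney statistic from -0.5 to +0.5, computed with the Universal PBM Analysis Suite. Scale: above 0.35 generally sequence-specific binding.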
row,Sequence,PBM E-score
1,AGAGTTAC,-0.241
2,CACCGAAA,0.305
3,CCACCGCA,0.245
4,CAACCCCA,-0.221
5,CGTTTGCA,0.0334
6,AACACCCA,-0.0193
7,CGTGCAAA,-0.0367
8,AGCGGCGA,0.317
9,CTACGAGA,-0.102
10,GGGGTGCA,0.0203
11,TCTTTCAA,-0.0737
12,GACCGACC,0.308
13,CGGTCCGA,0.389
14,GACGGTGC,0.392
15,ACCTCCGA,0.364
16,CCCGACTA,0.312
17,GCAGAGTA,-0.202
18,ACCAGGCA,-0.187
19,ACAATGAA,-0.0923
20,CAGGTCCG,0.237
21,AGACGCCC,0.0667
22,AACGGGGT,0.373
23,ACGGGTAG,-0.0642
24,ACGGATAT,0.367
25,AAGACCAG,-0.107

row,Sequence,PBM E-score
1,CAAGGCTG,-0.26
2,TAGCAGCA,-0.233
3,CAGCAAGG,-0.369
4,GTCCGAGA,0.184
5,GCTGACCA,-0.169
6,CCTATAAG,-0.0382
7,ACCGGGCT,0.38
8,AGCAGTTA,-0.194
9,AACCCGCT,0.222
10,CGCGGGAA,0.272
11,AATCTGTG,-0.207
12,AAGGAGGT,-0.0343
13,CACCGACA,0.44
14,AGACCGAG,0.177
15,ACGTGCGA,-0.0649
16,CTACCGAC,0.264
17,GCATAAGC,0.0731
18,AGCACCGA,0.476
19,AGGGCATA,-0.0797
20,AATGGTTC,0.00524
21,AAGTCCGT,0.454
22,ACTTGCAT,0.0144
23,ATAAACCC,0.373
24,AGCGCAGA,-0.0263
25,GCCGCGCC,0.221

row,Sequence,PBM E-score
1,TAACTCTA,-0.0643
2,CGGCGGGC,0.361
3,ATAGCGCC,0.361
4,GAGCGGGA,0.249
5,CGCGATCC,0.0632
6,CGACTTAA,-0.0485
7,AGTCTTAC,-0.185
8,CGCGGCGC,0.318
9,TACTTTGA,-0.207
10,CGCATTGC,-0.0359
11,CTACTCCC,-0.0111
12,GGGCGGTA,0.346
13,ACGGCGAC,0.264
14,GCGGTGAA,0.345
15,AACGGTGT,0.425
16,TCCCCCGA,0.263
17,AGCGGGGG,0.277
18,ACCCCGCA,0.382
19,AACGGCGC,0.222
20,CCCGCCCC,0.361
21,AGATCAAG,-0.211
22,GACGGCGC,0.199
23,AACGAGGC,-0.168
24,CCCGGGTA,0.101
25,CGGACATA,0.474

row,Sequence,PBM E-score
1,AATCGCGT,-0.00793
2,ATGCTCCC,-0.0728
3,AGTACCAG,-0.0537
4,AGCGGCCT,0.377
5,CGACGATC,-0.058
6,ATCGCCGC,0.385
7,ACTCTCTA,-0.205
8,CTGGTTAA,-0.102
9,CATCACCG,0.251
10,AACGGCAG,0.107
11,ATGCCCGC,0.366
12,CACACCGG,0.327
13,ATCGCCTG,-0.215
14,CGGTAGTA,0.385
15,CGCGGTGC,0.378
16,CAGCAATA,-0.0729
17,CGGACAAC,0.144
18,GCAATGCA,-0.0992
19,AATGACCA,-0.133
20,GGGCAGTA,-0.0652
21,GGCCGTTA,0.213
22,CGGGACTC,0.184
23,GATCCGGA,0.227
24,CCATTTAA,-0.073
25,ATATGTCC,0.406

row,Sequence,PBM E-score
1,GGCGAGTA,-0.101
2,ATAAGCCA,-0.107
3,ACGGTGTC,0.408
4,AATTCCGA,0.265
5,GACTCCGC,0.333
6,ATCCCGAG,0.161
7,CGTTGGAC,-0.0247
8,ACGGCGAT,0.362
9,ACTCCGGG,0.327
10,AGGGGGGA,-0.38
11,CAATTCGC,0.0656
12,TGGACACA,-0.0717
13,GCTCCGCA,0.173
14,AGCGGCAA,0.2
15,GGGAAATA,0.134
16,CACAATGA,-0.244
17,CCACATTC,-0.0853
18,AATCGGAC,0.362
19,ACCGCGGA,0.358
20,CTCTACCC,-0.316
21,GATATCCA,-0.16
22,CGGGTATA,0.403
23,CTGCATCA,-0.327
24,AGGTTCTA,0.0114
25,AGACCCCC,-0.165

row,Sequence,PBM E-score
1,CGGTATTA,0.472
2,ACGAGAAA,-0.0778
3,GACTTCCA,-0.177
4,AACCGACG,0.286
5,ATATCCGA,0.37
6,ATTATACG,0.173
7,CCCCGCCC,0.43
8,AGACCGCT,0.345
9,CAGACCGA,0.174
10,CGCCGGAA,0.168
11,AGGAATAT,-0.0199
12,GTATCGGA,0.263
13,CTAAGCCC,0.324
14,ATACCGTC,0.357
15,AAACGCCG,0.449
16,ATCAACGA,0.0713
17,CCTGAGCG,-0.0867
18,GGTCGGCA,0.375
19,CTGATAGA,-0.0917
20,ACCCCCCC,-0.295
21,CTAAGTCC,0.245
22,CCTTTTGA,-0.106
23,CAAGAGAC,-0.146
24,CGGCCTCC,0.129
25,AATGTGCC,0.145

row,Sequence,PBM E-score
1,AATCTCCC,-0.0498
2,CTCGGTCC,0.242
3,CAGTCCGC,0.252
4,ATAGAGTG,-0.054
5,AAGGTGCT,-0.0966
6,CCACCGCC,0.282
7,CAGCACCG,0.313
8,AGTTCCGG,0.333
9,CCCCCGAC,0.349
10,CGGCCGGC,0.284
11,GATGCCCA,-0.136
12,CGAGGCTA,-0.0771
13,ACCACCGC,0.391
14,AGCGGGGA,0.375
15,AACCACCG,0.406
16,GATACCGC,0.35
17,CACTGCCC,-0.0546
18,ATCGGCGG,0.363
19,CCACTAGG,-0.166
20,CGTACCGC,0.302
21,ACCTTTAG,0.0714
22,CCAGACGG,0.179
23,CAATCCGG,0.167
24,AAGCGCCT,0.0194
